According to PubChem BioAssay (EPA / NIEHS):
Activity calls are given as the source filed them. The calls were made as follows: active = hit-call score of the fitted dose curve at least 0.9, where 1 is the maximum; inactive = score below 0.9.

read-out: Urokinase-type plasminogen activator receptor (uPAR), PLAUR (gene 5329); test: BSK_BE3C_uPAR: BioMAP Diversity Plus: BE3C Assay for Urokinase-type plasminogen activator receptor (uPAR) Biomarker Activity (AID 2283039); conditions: primary human bronchial epithelial cells; actives raise or lower the signal;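 as to outcome: cells exposed to compound for one day before measurement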
Protocol: BSK_BE3C is a cell-based, multiplexed-readout assay that uses bronchial epithelial cell, a human lung primary cell, with measurements taken at 24 hours after chemical dosing in a 96-well plate.BSK_BE3CAR is an assay component measured in the BSK_BE3C assay. It measures uPAR antibody related to regulation of gene expression using ELISA technology.Data from the assay component BSK_BE3CAR was analyzed into 1 assay endpoint. This assay endpoint, BSK_BE3CAR, was analyzed with bidirectional fitting relative to DMSO as the negative control and baseline of activity. Using a type of binding reporter, gain or loss-of-signal activity can be used to understand changes in the signaling as they relate to the gene PLAUR. Furthermore, this assay endpoint can be referred to as a primary readout, because this assay has produced multiple assay endpoints where this one serves a signaling function. To generalize the intended target to other relatable targets, this assay endpoint is annotated to the cytokine intended target family, where the subfamily is plasmogen activator.
The levels of cell surface (or secreted, indicated by the prefix "s") biomarker endpoints were measured by ELISA. Overt cytotoxicity to cells in confluent adherent cultures (all systems other than the BT system) was assessed by measuring total protein levels using sulforhodamine B (SRB) staining in parallel cultures at the time of biomarker measurements, indicated as SRB endpoints. For proliferation assays for adherent cell types, individual cell types are cultured at sub-confluence and relative cell numbers quantified by SRB staining at time points optimized for each system (48 h: 3C and CASM3C systems; 72 h: BT and HDF3CGF systems; 96 h: SAg system). SRB was performed by staining cells with 0.1% SRB after fixation with 10% TCA and reading wells at 560 nm.Viability and proliferation of PBMC (T cells) was quantified by Alamar Blue reduction for the SAg and BT systems. For PBMC viability (referred to as PBMC Cytotoxicity within the assay endpoint names), cells were plated (75,000/well in a 96-well plate) and then chemical samples added for 1 h before addition of activators, SEB and TSST-1 (20 ng/mL final concentration each). Cells were incubated for 90 h. Then, Alamar Blue (20 uL/well) (Invitrogen, Cat DAL1100) was added for 6 h, and the plates were read with a fluorescence microplate reader at 546/580 nm (excitation/emission). For PBMC proliferation, cells were plated and activated as above but incubated for only 16 h prior to addition of Alamar Blue. Plates were read after 6 h.

Row | SMILES | outcome | AC50
1 | CCCCCCCCCC=O | inactive | –
2 | O=C(O)c1cn(-c2ccc(F)cc2)c2cc(N3CCNCC3)c(F)cc2c1=O | inactive | –
3 | O=C(O)c1cn(C2CC2)c2cc(N3CCNCC3)c(F)cc2c1=O | inactive | –
4 | CC[Si](OC(C)=O)(OC(C)=O)OC(C)=O | inactive | –
5 | C[C@H]1C[C@@H]2[C@H]([C@@H](O)C[C@@]3(C)[C@H]2CC[C@]3(O)C(=O)CO)[C@@]2(C)C=CC(=O)C=C12 | inactive | –
6 | O=C(O)c1ccc([N+](=O)[O-])cc1 | inactive | –
7 | Cc1ccc(Nc2ccc(O)c3c2C(=O)c2ccccc2C3=O)cc1 | inactive | –
8 | c1ccc2c(c1)c1cccc3ccc4cccc2c4c31 | inactive | –
9 | CC(=O)[C@H]1CC[C@H]2[C@@H]3CC=C4C[C@@H](O)CC[C@]4(C)[C@H]3CC[C@]12C | inactive | –
10 | NCCNCCN | inactive | –
11 | O=C=NC1CCC(CC2CCC(N=C=O)CC2)CC1 (stereo not given) | inactive | –
12 | CC1CCC(C(C)CS)CC1S (stereo not given) | – | 20 µM (active)
13 | CCCCC(CC)COC(=O)/C=C\C(=O)OCC(CC)CCCC (stereo not given) | inactive | –
14 | OC1OC[C@@H](O)[C@H](O)[C@H]1O (stereo not given in full) | inactive | –
15 | CC(=O)Nc1ccccc1O | inactive | –
16 | CCCCCCCCC=O | inactive | –
17 | C=C[Si](OCC)(OCC)OCC | inactive | –
18 | O=C1CCCCCCCCCCCCCCO1 | – | 20 µM (active)
19 | CC(C)c1ccc(C(C)C)cc1 | – | 20 µM (active)
20 | C#C[C@]1(O)CC[C@H]2[C@@H]3CCC4=Cc5oncc5C[C@]4(C)[C@H]3CC[C@@]21C | inactive | –

Row | SMILES | outcome | AC50
21 | C=CCOC(=O)CCC1CCCCC1 | inactive | –
22 | CCCCC(CC)COCCC#N (stereo not given) | inactive | –
23 | O=[N+]([O-])c1cc(C(F)(F)F)ccc1Cl | inactive | –
24 | CCn1c2ccccc2c2cc(N)ccc21 | inactive | –
25 | CC1COc2ccccc2N1C(=O)C(Cl)Cl (stereo not given) | inactive | –
26 | CCC(=O)OCc1ccccc1 | inactive | –
27 | Cc1cc(C2(c3cc(C)c(O)cc3C)OS(=O)(=O)c3ccccc32)c(C)cc1O | inactive | –
28 | Cc1ccc(O)c(C(C)(C)C)c1 | – | 20 µM (active)
29 | C=C(C)C(=O)O[C@H]1C[C@@H]2CC[C@@]1(C)C2(C)C | – | 32.2 µM (active)
30 | CC(C)(COC(=O)c1ccccc1)COC(=O)c1ccccc1 | inactive | –
31 | CN(CCOc1ccc(CC2SC(=O)NC2=O)cc1)c1ccccn1 (stereo not given) | – | 3.97 µM (active)
32 | c1ccc2sc(SN(C3CCCCC3)C3CCCCC3)nc2c1 | inactive | –
33 | O=P(c1ccccc1)(c1ccccc1)c1ccccc1 | inactive | –
34 | Nc1cc([N+](=O)[O-])ccc1Cl | inactive | –
35 | CCCCCCCCCCCCCCCCCC(=O)OCC(CC)CCCC (stereo not given) | inactive | –
36 | O=C(O)C[C@H](O)C[C@H](O)/C=C/c1c(C2CC2)nc2ccccc2c1-c1ccc(F)cc1 | inactive | –
37 | COC(=O)c1ccc(C)cc1 | inactive | –
38 | CC(=O)/C=C/C1=C(C)CCCC1(C)C | inactive | –
39 | CC(=O)OCCC(C)CC(C)(C)C (stereo not given) | inactive | –
40 | CC(=O)O[C@]1(C(C)=O)CC[C@H]2[C@@H]3C[C@H](C)C4=CC(=O)CC[C@]4(C)[C@H]3CC[C@@]21C | inactive | –
